Compound activity deposited in PubChem by several laboratories.
Sampled rows, rich in hits. Any-hit rate of the full collection: about 5.4%.
rCAG RNA binder – binders of r(CAG) RNA repeats, primary screen, biochemical, fluorescence; r(CAG) RNA repeat, TO-PRO-1 dye displacement fluorescence; inhibition, % at 3 µM; 1.3% of 370,000 active; AID 651821, 2012;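 active = inhibition above the plate cutoff, the mean of all test compounds on that plate plus 3 SD, cut at about 35% in these data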;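 note: 0% = DMSO alone and 100% = 100 µM mitoxantrone as full dye displacement; higher means more dye released from RNA so lower well fluorescence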
APOBEC3A inh – APOBEC3A ssDNA deaminase inhibitors, primary screen, selectivity assay for APOBEC3G inhibitor project, biochemical, FAM/TAMRA oligo cleavage fluorescence | 0.41% of 330,000 active | inhibition, % at 20 µM | recombinant A3A, FAM/TAMRA ssDNA deamination fluorescence;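 active = at least 40% inhibition at 20 µM here, with at most 30% in a related deaminase screen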;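 note: plate controls were A3A with DMSO for no effect and wells lacking A3A enzyme for full effect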
aDG glyco up – activators of alpha-DG glycosylation, primary screen, uHTS, Pro5-aDG cells, AlphaScreen; alpha-DG glycosylation AlphaScreen (IIH6); 0% Pro5, 100% B10-LARGE cell signal; activation, % at 10 µM; 0.22% of 360,000 active; AID 624168, 2012;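 active = activation of at least 8% versus controls, or a plate z-score of at least 8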;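 note: Pro5 are CHO cells carrying HIG-tagged alpha-DG that lacks glycosylation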
ALR inh – inhibitors of human ALR sulfhydryl oxidase, primary screen, biochemical, H2O2 detection, HRP-luminol luminescence, single point; FAD-linked sulfhydryl oxidase ALR (Homo sapiens), P55789; purified ALR, DTT oxidation; inhibition, % (no concentration beside the values); 3.8% of 290,000 active;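 active = mean replicate inhibition above about 79%, with every replicate also reaching it, limit read from the data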
Target sequence (P55789 whole entry, looked up): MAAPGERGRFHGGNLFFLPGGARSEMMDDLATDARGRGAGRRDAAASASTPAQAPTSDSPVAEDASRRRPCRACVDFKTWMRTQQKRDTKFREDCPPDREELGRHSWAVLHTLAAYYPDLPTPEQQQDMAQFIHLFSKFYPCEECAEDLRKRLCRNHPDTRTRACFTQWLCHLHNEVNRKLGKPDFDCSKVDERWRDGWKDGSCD
APOBEC3G inh – APOBEC3G DNA deaminase inhibitors, primary screen, biochemical, fluorescence, single-stranded DNA substrate, uHTS | DNA dC->dU-editing enzyme APOBEC-3G (Homo sapiens), Q9HC16 | recombinant A3G, ssDNA deamination FAM/TAMRA fluorescence | inhibition, % at 20 µM | 0.28% of 330,000 active;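 active = inhibition of at least 40% at 20 µM, with no more than 30% in the related APOBEC3A deaminase screen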;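 note: plate controls were DMSO wells with A3G for no effect and wells lacking A3G enzyme for full effect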
PHOSPHO1 block – PubChem AID 1565; Phosphoethanolamine/phosphocholine phosphatase (Homo sapiens), Q8TCT1; recombinant PHOSPHO1, absorbance phosphatase assay; inhibition, % at 13.3 µM; 1.1% of 290,000 active; in the data active = inhibition above about 60%
Target sequence (Q8TCT1 whole entry, looked up): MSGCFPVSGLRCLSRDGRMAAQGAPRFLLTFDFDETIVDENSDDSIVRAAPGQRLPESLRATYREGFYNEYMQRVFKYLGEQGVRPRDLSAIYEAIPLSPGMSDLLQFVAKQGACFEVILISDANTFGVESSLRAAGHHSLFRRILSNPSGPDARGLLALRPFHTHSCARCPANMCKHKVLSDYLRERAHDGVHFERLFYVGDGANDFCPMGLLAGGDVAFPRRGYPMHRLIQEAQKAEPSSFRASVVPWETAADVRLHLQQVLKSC
The depositor's hits bear a star; ? = inconclusive; / = not tested or not shown.

SMILES | rCAG RNA binder | APOBEC3A inh | aDG glyco up | ALR inh | APOBEC3G inh | PHOSPHO1 block
CC1CN(C2CCCCC2)C(=S)N(c2ccccc2)C1=O (centres undefined) | 0 | / | 0 | / | / | /
Cc1ccc(NC(=O)c2cccs2)cc1 | 0 | 4 | 0 | -4 | 6 | 5
Cc1ccc(Cn2cc(COC(=O)NCCc3c[nH]c4ccccc34)nn2)cc1 | 7 | / | / | / | / | /
C[C@@H]1C[C@H]2O[C@@H]2/C=C\C=C\C(=O)Cc2cc(O)cc(O)c2C(=O)O1 | 1 | / | / | / | / | /
CCCc1cc(=O)n2nc(N3CCC(C(=O)N4CCN(c5ccc(OC)cc5)CC4)CC3)sc2n1 | -7 | -3 | 1 | 70 | 6 | 64*
COC(=O)c1ccc(-n2c(C)cc(C(=O)CSc3ccc(NC(C)=O)cc3)c2C)cc1 | 0 | -6 | 0 | 91* | -4 | 2
Cc1cc(C(=O)CSc2nc3ccc(Cl)cc3[nH]2)c(C)n1C | 17 | 3 | 0 | -2 | 1 | 86*
COc1ccc(C2NN=C(c3ccc(C)cc3)S2)cc1 (centres undefined) | 3 | / | 0 | -7 | / | 22
C=CCNC(=S)N(C)[C@H]1C[C@H]2c3cc(-c4ccccc4C)ccc3CCN2C[C@H]1[C@H](C)O | 5 | / | / | / | / | /
COc1ccc(CSc2nc(O)cc(=O)n2CC(C)C)cc1F | 11 | -2 | 0 | 99* | -6 | 23
O=C(CSc1ncnc2nc[nH]c12)c1ccc(Cl)cc1 | 3 | -3 | 0 | 87* | -12 | 31
COc1ccc(CSc2nc3ccccc3[nH]2)cc1 | 4 | 3 | 1 | -8 | 1 | 31
CC(C)Cc1cc(CN2CCCC(CO)(Cc3cccc(Cl)c3)C2)[nH]n1 (centres undefined) | -7 | 1 | 0 | -7 | 0 | 20
COc1ccc(Nc2nnc(SCc3cc([N+](=O)[O-])cc4c3OCOC4)s2)cc1 | 8 | 0 | 0 | -7 | -5 | 78*
Cc1cc(F)ccc1S(=O)(=O)Nc1ccc(O)c(Sc2ncn[nH]2)c1 | 13 | -1 | 0 | 99* | -10 | 10
CCn1c(N)c(C(=O)N2CCOCC2)sc1=S | -1 | -2 | 0 | 98* | 13 | 69*
O=C(Nc1ccc(S(=O)(=O)N2CCOCC2)cc1)c1ccccc1 | / | -3 | 0 | -4 | -10 | /
Cc1ccc(C(=O)CSc2ccccn2)cc1 | 0 | -2 | 0 | 9 | -6 | 83*
CCOC(=O)N1CCN(c2ccccc2O)CC1 | -4 | -3 | 0 | 99* | -1 | -12
O=c1c(Cl)c(NCc2ccc(F)cc2)cnn1C12CC3CC(CC(C3)C1)C2 | -7 | -1 | 1 | -1 | -6 | 9
Cc1ccc(S(=O)(=O)NNC(=S)Nc2ccc(Cl)cc2)cc1 | 10 | 0 | 0 | ? | 6 | 11
Cc1nnc(SCc2nc3ccccc3s2)n1-c1ccccc1 | -4 | -1 | 0 | -131 | -4 | -16
C#CCNC(=O)c1cc2cccnc2nc1N | 2 | / | / | / | / | /
N#CC1=C(SCC(=O)Nc2ccc(C(=O)O)cc2)NC(=O)CC1c1ccco1 (centres undefined) | 3 | 21 | 0 | 98* | -2 | 3
COCc1ccc(C(=O)Nc2ccccc2C(=O)NCc2cccnc2)cc1 | -3 | -2 | 0 | 8 | -11 | 27
SMILES | rCAG RNA binder | APOBEC3A inh | aDG glyco up | ALR inh | APOBEC3G inh | PHOSPHO1 block
O=C1OC(c2ccccc2)=C/C1=C/N1CCCCC1 | 10 | -3 | 0 | 85* | 3 | 1
COCCCNC(=O)C[C@H]1C[C@@]2(C(=O)OC)C(=C[C@H](C3CCCC3)O[C@@H]2C)N(Cc2ccc(Cl)cc2Cl)C1=O | 6 | / | / | / | / | /
COc1ccccc1NS(=O)(=O)c1ccc(N/N=C/C=C/c2ccccc2[N+](=O)[O-])c([N+](=O)[O-])c1 | 6 | -3 | -1 | 1 | -5 | 43
Clc1ccc(-n2nnc(-c3nccs3)n2)cc1Cl | 3 | 0 | 0 | 92* | 24 | 52
CCOC(=O)CSC1=C(C#N)C(c2ccc(C)cc2)C2=C(CCCC2=O)N1 (centres undefined) | 6 | -16 | 0 | -6 | -6 | 92*
CC1(C)Cc2nc3oc4c(=S)nc[nH]c4c3cc2CO1 | 4 | -7 | 1 | 96* | 0 | 5
O=C1CCC(=O)N1CNc1ccc(Oc2ccccc2)cc1 | 1 | 5 | 0 | 98* | 0 | 21
COC(=O)C1CN(Cc2ccc(OC)cc2)CCS(=O)(=O)N1Cc1cn(Cc2ccc(OC)cc2)nn1 (centres undefined) | -1 | / | / | / | / | /
CCn1cc(CN2CCC(C(=O)Nc3cccc(-c4cccc(F)c4)c3)CC2)cn1 | -6 | 2 | 1 | -1 | -1 | -10
O=C1N(Cc2ccccc2)c2ccccc2C12CCCc1sc(CCc3ccccc3)nc12 (centres undefined) | 3 | / | / | / | / | /
Nc1c(C=C2C=CC(=O)C=C2)c(=O)nc2sc(CC(=O)N3CCOCC3)nn12 | 18 | -2 | 0 | 98* | -3 | 18
CC(=O)Nc1ccc(SC[C@H](C)CN2CC[C@H](O)CCC2=O)cc1 | -1 | -2 | 0 | 98* | -9 | /
COc1ccc(N2CCN(C(=O)CSc3ncn[nH]3)CC2)cc1 | -3 | -1 | 0 | 99* | -4 | /
COc1ccc(N2CCN(C(=O)CCc3c[nH]c4ccccc34)CC2)cc1 | -2 | -5 | 0 | 59 | -5 | 16
COc1ccc(CC(=O)NCc2n[nH]c(=S)n2-c2cccc(C)c2)cc1 | 0 | -6 | 0 | 34 | 3 | 1
S=c1[nH]nc(-c2ccc3ccccc3n2)n1-c1ccc2ncccc2c1 | 14 | 2 | 0 | / | 39 | 74*
Cc1c[nH]c2cccc(-c3ccc(Cl)cc3Cl)c12 | 2 | / | / | / | / | /
COc1cc(C2N(c3ccccc3)CCN2c2ccccc2)cc(OC)c1OC | 1 | 2 | 0 | 99* | 0 | -10
O=C1CC(N2CCOCC2)=NC(=O)N1c1ccc(Br)cc1 | 5 | / | / | / | / | /
CCOc1ccc(-n2c(C)cc(C(=O)NS(=O)(=O)c3ccc(C)cc3)c2C)cc1 | -1 | -2 | 0 | 24 | -5 | 3
O=C(CSc1ccc(C(F)(F)F)cc1[N+](=O)[O-])Nc1ccc2ccccc2c1 | 7 | 2 | 0 | 99* | 0 | 5
CCNc1nc(OC)nc(N(OC)S(=O)(=O)c2ccc(C)cc2)n1 | -3 | 3 | 0 | 82* | -3 | 20
COc1cccc(N/C(SCc2cccc([N+](=O)[O-])c2)=C(/C#N)C(N)=O)c1 | 3 | -3 | 2 | 99* | -2 | -19
